From PubChem
Gal4-VP16 FLuc = Gal4-VP16 reporter inhibition counter-screen. hit rate 3.5% among 310,000. Drosophila S2 Gal4-VP16 UAS-luciferase, luminescence, 20 h. AID 2546. Potency, µM (top dose mostly 53.6 µM), inactives show at the highest dose activity, negative = inhibition, most hits filed as inhibitors;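 also: Gal4-VP16 expression switched on by copper sulfate through the metallothionein promoter; potency is read from the fitted curve at half-maximal effect; nearly all actives have a fitted effect of over 50% in size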
FBPA coupling cs = inhibits coupling enzyme system, counter-screen for aldolase hits; activity change, negative = inhibition, % at 58.2 µM, hits read low; coupling enzyme system counterscreen, AmpLite Red fluorescence; hit rate 0.67% among 290,000; in the data active = activity change below about -30%
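First, compound is pin-transferred into glyceraldehyde-3-phosphate coupling-enzyme reagent at 57.5 uM final and held 10 min at RT. Next, substrate, coupling system and AmpLite Red are added. After 20 min RT, fluorescence (525/598 nm) is read.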
GALK inhibitor = blocks human galactokinase activity | P51570 | Purified GALK, Kinase-Glo residual ATP luminescence | Potency, µM (titrated, usually from 57.5 µM), without a hit: top-dose activity change, negative = inhibition, usual class: inhibitors | hit rate 0.007% among 270,000; also: potency is read from the fitted curve at half-maximal effect
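The enzyme phosphorylates galactose (100 uM) using ATP (35 uM); inhibition is detected as higher residual ATP, quantified by bioluminescence after 1 h reaction at room temperature, pH 8.0.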
TrxR1 inh = blocks rat thioredoxin reductase 1 | O89049 | recombinant rTrxR1, NADPH fluorescence consumption, selenite substrate | Potency, µM (doses to about 114 µM), inactives show at the top dose activity change, negative = inhibition, usual class: inhibitors | hit rate 1% among 390,000 | AID 588453; also: potency is read from the fitted curve at half-maximal effect; nearly all actives have a fitted effect of over 65% in size
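Rat TrxR1 (90 nM in the dispensed reagent) was pre-reduced with 400 uM NADPH for 5 min at room temperature, then incubated with compound for 15 min. After 400 uM selenite was added, NADPH fluorescence (Ex 340/Em 450 nm) was followed for 8 min.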
TrxR1 substrate = substrates of rat thioredoxin reductase 1 | O89049 | purified TrxR1 substrate turnover, NADPH consumption readout | AID 588456 | Potency, µM (series often up to 114 µM), inactives show at the top dose activity change, negative = substrate turnover | hit rate 0.01% among 390,000; also: potency is read from the fitted curve at half-maximal effect; nearly all actives have a fitted effect of over 50% in size
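Rat TrxR1, dispensed at 90 nM, was prereduced with 400 uM NADPH (final) for 5 min at ~22 deg C, then incubated with compound 15 min before 400 uM selenite. A first-read NADPH fluorescence drop versus no-compound background flagged substrates.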
RORgamma inh = ROR gamma (mouse) transcription inhibition | P51450 | Drosophila S2 Gal4-RORgamma UAS-luciferase reporter, 20 h | Potency, µM (series often up to 53.6 µM), inactives show top-dose activity change, negative = inhibition, hits mostly inhibitors | hit rate 5.4% among 310,000; also: potency is read from the fitted curve at half-maximal effect; nearly all actives have a fitted effect of over 60% in size
Target sequence (P51450 whole entry, looked up, the tested form may be a part): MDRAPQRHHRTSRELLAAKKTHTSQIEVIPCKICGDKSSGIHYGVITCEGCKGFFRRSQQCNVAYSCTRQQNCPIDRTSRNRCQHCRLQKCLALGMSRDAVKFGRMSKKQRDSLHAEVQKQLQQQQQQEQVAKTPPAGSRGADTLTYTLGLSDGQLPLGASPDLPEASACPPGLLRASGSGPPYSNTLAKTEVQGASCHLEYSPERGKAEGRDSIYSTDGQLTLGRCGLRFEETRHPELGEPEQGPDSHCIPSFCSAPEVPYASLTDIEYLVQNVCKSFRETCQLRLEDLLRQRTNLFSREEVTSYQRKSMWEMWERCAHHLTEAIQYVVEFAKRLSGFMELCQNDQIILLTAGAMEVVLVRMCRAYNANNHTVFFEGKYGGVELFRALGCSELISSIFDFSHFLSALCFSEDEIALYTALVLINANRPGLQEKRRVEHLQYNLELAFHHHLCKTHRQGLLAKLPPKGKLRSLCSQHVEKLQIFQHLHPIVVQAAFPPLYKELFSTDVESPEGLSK
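ROR gamma transcriptional activity was tracked as Gal4-UAS luciferase output in stably transfected Drosophila Schneider cells, with compound added 1 hr before 700 uM copper sulfate induction and a 20 hr ambient-temperature incubation.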
An asterisk follows results filed as active; ? = inconclusive; . = no result given; ! = not active in a repeat; [ ] = remark or other dose. In the library only some 5.9% were active in any assay of this set; here they are far more common. Unless noted, calls follow the shape of the dose curve; as a rule, active = well fitted curve in the direction sought with a large enough effect; inconclusive = small, poorly fitted or top-dose-only effect, or another doubt; inactive = no such curve, though single readings can be large; an effect the other way counts as inactive or inconclusive. % is scaled to controls: 0 for no effect and ±100 for the full control effect.

SMILES	Gal4-VP16 FLuc	FBPA coupling cs	GALK inhibitor	TrxR1 inh	TrxR1 substrate	RORgamma inh
COc1ccccc1NC(=S)NCC1CCCO1 (stereo not given)	?	5	.	-7%	0%	?
O=C(CN1CCOCC1)NNC(=S)Nc1ccccc1	1.3µM*	2	1%	-1%	7%	29%
CCn1c(COc2ccccc2)nnc1SCC(=O)CC(=O)Nc1ccccc1OC	22µM*	-9	-1%	-13%	1%	?
CS(=O)(=O)c1ncc(Cl)c(C(=O)Nc2ccc(N3CCOCC3)cc2)n1	3.2µM*	-3	4%	10µM*	4%	3.2µM*
CC1(OC(=O)C2CCCC2)C(=O)C=C2C=C(c3ccsc3)N(CC3CC3)C=C2C1=O (stereo not given)	3%	-34*!	-1%	-3%	-13%	24%
N#CC1=C(N)Oc2n[nH]c(-c3ccccc3)c2C1c1cccnc1 (stereo not given)	6%	2	-2%	-34%	-12%	2%
NC(=O)c1ccc(NC(=O)COC(=O)c2c3c(nc4ccccc24)/C(=C\c2cccs2)CCC3)cc1	5µM*	1	2%	30%	0%	4.5µM*
CCCCN1CNC(=S)N(c2ccccc2OCC)C1	14µM*	4	1%	-13%	1%	11µM*
COc1cc(O)c(C(CC(=O)N2CCCCC2)c2ccc3c(c2)OCO3)c(OC)c1 (stereo not given)	-5%	-14	-1%	5%	0%	14µM*
Oc1ccc(N=Cc2ccc(OCc3ccccc3)cc2)cc1	?	-32*	0%	?	-11%	-38%
Fc1ccccc1-c1n[nH]c(=S)n1/N=C/c1c[nH]c2ccccc12	-2%	1	.	-47%	-22%[57.1 µM]	?
CN(C)S(=O)(=O)c1cccc(NC(=S)NNC(=O)c2cc3ccccc3cc2O)c1	.	.	.	-32%	0%	.
O=C1C2CC=CCC2C(=O)N1Nc1ccccc1 (stereo not given)	-3%	3	1%	5%[57.1 µM]	0%[57.1 µM]	-15%
Cc1ccc(NC(=O)N(O)C2CCCCC2C#N)cc1 (stereo not given)	.	.	.	-1%[11.4 µM]	12%[57.1 µM]	.
Cn1c(COc2ccccc2O)[n+](C)c2ccccc21	-1%	2	0%	19%[2.29 µM]	4%[57.1 µM]	0%
Cc1ccc(N2C(=O)CC(Sc3nccc(C)n3)C2=O)cc1 (stereo not given)	?	1	0%	7%	3%	18µM*
CCCn1nc(C(=O)Oc2ccc3c(C)cc(=O)oc3c2)c2ccccc2c1=O	-3%	3	2%	50µM*	702%	2%
C=CC1=C2C=C(C3CC3)N(C3CCCC3)C=C2C(=O)C(C)(OC(=O)c2ccco2)C1=O (stereo not given)	.	-42*	.	.	.	.
Cc1cc(C)nc(S/C=C/C(=O)c2ccccc2F)n1	10µM*	0	0%	2µM*	11%[57.1 µM]	7.9µM*
COC1CCCCC1Nc1cc(C)cc(C)c1 (stereo not given)	5%	-1	0%	11%	5%	0%
COc1ccc(NC(=O)CN(C)C(=O)c2cc3c(s2)CCC3)cc1	.	.	.	11%	8%	.
CCOc1cc(NC(=S)Nc2ccccc2OC)c(OCC)cc1NC(=O)c1ccccc1C	2.2µM*	-8	-2%	-16%	-8%	1.8µM*
O=c1c(Cc2c(F)cccc2Cl)c(O)ccn1CCc1ccccn1	-17%	3	3%	7%	8%[57.1 µM]	-4%
CC1CN(C(=O)N2c3ccccc3Sc3ccccc32)CC(C)O1 (stereo not given)	3.5µM*	2	.	8%	0%	31%
CC(C)c1ccc(NC(=S)NN2CCN(C)CC2)cc1	14%	2	-2%	-1%	8%	11µM*
SMILES	Gal4-VP16 FLuc	FBPA coupling cs	GALK inhibitor	TrxR1 inh	TrxR1 substrate	RORgamma inh
CC(C)Cn1c(N)c(C(=O)COC(=O)c2cc(S(=O)(=O)N3CCOCC3)ccc2Br)c(=O)n(C)c1=O	.	.	.	-7%	-11%	.
COc1ccc(-c2nc(C)c(CCNC(=O)C(=O)Nc3ccccc3OC)s2)cc1	.	.	.	20%[57.1 µM]	3%[57.1 µM]	.
CCN1CCN(c2oc(-c3ccc([N+](=O)[O-])cc3)nc2C#N)CC1	2%	5	1%	19%[11.4 µM]	4%[11.4 µM]	-5%
O=C(c1ccc(S(=O)(=O)Nc2ccccc2Cl)cc1)N1CCOCC1	.	.	.	-8%	-12%	.
O=C(NCC(c1cccs1)N1CCOCC1)C1CCN(S(=O)(=O)c2c(Cl)cccc2Cl)CC1 (stereo not given)	.	.	.	4%	-10%	.
COCC(C)NCc1ccc(C)cc1C (stereo not given)	-7%[0.365 µM]	3	0%	12%	7%	1%
Cc1ccccc1C(=O)N[C@H](C(=O)Nc1ccc(Cl)c(Cl)c1)C(C)C	-20%	1	-1%	15%	-2%[57.1 µM]	-14%
Cc1ccc(C(=O)NC(=C(Cl)Cl)S(=O)(=O)c2ccc(C)cc2)cc1	?	2	1%	?	-10%	?
CCO/C=C1/C(=O)N(C)C(=O)c2cc(OC)ccc21	1%	-43*	0%	-23%	8%[57.1 µM]	3%
O=C(C1CCCCC1)N1CCC(c2nc3ccccc3[nH]2)CC1	-3%	0	1%	11%	2%	36%
CCCN(CC)c1ncnc2[nH]ncc12	.	.	.	24%[57.1 µM]	10%[57.1 µM]	.
C=C(C)CNC(=S)N1CCN(C(c2ccccc2)c2ccccc2)CC1	?	2	3%	19%[57.1 µM]	-7%[57.1 µM]	?
c1ccc(N/N=C2\CCCc3ccccc32)nc1	?	-1	11%	20%[57.1 µM]	-10%	13µM*
CCCn1c(/C=N/Nc2nc3ccccc3[nH]2)nc2ccccc21	3.2µM*	6	0%	-7%	-10%	2µM*
Cc1cccnc1NC(=S)NC(=O)/C=C/c1ccccc1	6.3µM*	0	-2%	5%[57.1 µM]	1%[57.1 µM]	4.5µM*
Cn1c(=O)c2c(nc(NCc3ccc4c(c3)OCO4)n2Cc2ccccc2)n(C)c1=O	7.1µM*	0	2%	15%[57.1 µM]	3%[57.1 µM]	-37%
O=C(CSc1nnnn1C1CC2C=CC1C2)Nc1ccc(C(=O)O)cc1 (stereo not given)	.	.	.	5%	9%	.
CCCCN(C)S(=O)(=O)c1ccc(C(=O)Nc2nnc(CSC)o2)cc1	1.1µM*	3	-2%	4%	-5%	0.79µM*
Cc1cccc(Nc2nnc(SC/C(O)=C(\C#N)c3nc4ccccc4[nH]3)s2)c1	11µM*	-6	1%	?	-9%	7.1µM*
